This passage reports AC50 and outcome results from PubChem BioAssay (EPA / NIEHS).

The target of assay [1] is human Opioid Receptor Mu (Opiate Mu), OPRM1 (gene 4988) (UniProt P35372). Nature of the assay: NVS_GPCR_hOpiate_mu: NovaScreen (NVS) G Protein-Coupled Receptor Assay for human Opioid Receptor Mu (Opiate Mu) (AID 2283290).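 Note: hits lower bound tracer signal versus DMSO meaning displacement of the ligand.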 In outline:
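Here, radioligand binding to CHO-extracted receptor was measured after 2.5 h using filter-based scintillation detection. Initial single-concentration screening used 25 uM in duplicate with plate controls; confirmed actives went to concentration-response testing.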

For assay [2], the target named is rat Adrenergic, Alpha 1, Non-selective Receptor (Adra1), Adra1a (gene 29412) (UniProt P43140). The assay is described as follows: NVS_GPCR_rAdra1_NonSelective: NovaScreen (NVS) G Protein-Coupled Receptor Assay for rat Adrenergic, Alpha 1, Non-selective Receptor (Adra1) (AID 2283289). The method, boiled down:
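Chemicals first screened in duplicate at 25 uM, then actives tested in concentration series up to 50 uM. Binding measured as displacement of radioligand from rat forebrain membrane receptors, 1 h, filtration with scintillation readout; DMSO baseline.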

The target of assay [3] is mouse Cholecystokinin, CCK2 Receptor (CCKB), Cckbr (gene 12426) (UniProt P56481). The assay is described as follows: NVS_GPCR_mCKKBCentral: NovaScreen (NVS) G Protein-Coupled Receptor Assay for mouse Cholecystokinin, CCK2 Receptor (CCKB) (AID 2283293). In outline:
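Mouse forebrain membrane preparation incubated 2 h with chemical and radioligand; bound radioactivity counted after filtration. Single-concentration duplicate screen at 25 uM, then concentration series to 50 uM max for hits, DMSO as baseline.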

Assay [4] deals with rat Adrenergic, Alpha 1B Receptor (Adra1B), gene 24173. The assay is described as follows: NVS_GPCR_rAdra1B: NovaScreen (NVS) G Protein-Coupled Receptor Assay for rat Adrenergic, Alpha 1B Receptor (Adra1B) (AID 2283297). The method, boiled down: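 Filter-binding radioligand competition on membranes from rat liver, read after 1 h by scintillation counting. Single-concentration duplicate screen at 25 uM, followed by concentration-response on actives, normalised to DMSO.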

Assay [5] concerns rabbit Platelet Activating Factor Receptor (PAF), gene 100354046. The assay is described as follows: NVS_GPCR_rabPAF: NovaScreen (NVS) G Protein-Coupled Receptor Assay for rabbit Platelet Activating Factor Receptor (PAF) (AID 2283287). In outline:
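Rabbit platelet membrane preparation; radioligand displacement read by filter-based scintillation counting 1 h after dosing, loss of signal versus DMSO. Primary screen in duplicate at 25 uM, actives followed up in concentration series.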

Assay [6] has as its target guinea pig Bradykinin Receptor B2 (BK2), BDKRB2 (gene 100135486) (UniProt O70526). The assay is described as follows: NVS_GPCR_gBK2: NovaScreen (NVS) G Protein-Coupled Receptor Assay for guinea pig Bradykinin Receptor B2 (BK2) (AID 2283292). In outline:
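Guinea pig ileum membrane preparation incubated 1 h with radioligand and test chemical; bound counts measured after filtration. Primary duplicate screening at 25 uM, then singleton concentration series with a 50 uM top dose; DMSO as baseline.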

For assay [7], the target named is rat Serotonin, 5-Hydroxytryptamine Receptor (5HT), Non-Selective Binding, Htr1a (gene 24473) (UniProt P19327). The assay is described as follows: NVS_GPCR_r5HT_NonSelective: NovaScreen (NVS) G Protein-Coupled Receptor Assay for rat Serotonin, 5-Hydroxytryptamine Receptor (5HT), Non-Selective Binding (AID 2283295). The method, boiled down: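 Rat cortex membrane preparation incubated 1 h with radioligand and test chemical; bound radioactivity counted after filtration. Screening began in duplicate at 25 uM with concentration-series follow-up; fitting relative to DMSO.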

Assay [8] addresses guinea pig Serotonin, 5-Hydroxytryptamine Receptor 4 (5HT4), HTR4 (gene 100135548) (UniProt O70528). Nature of the assay: NVS_GPCR_g5HT4: NovaScreen (NVS) G Protein-Coupled Receptor Assay for guinea pig Serotonin, 5-Hydroxytryptamine Receptor 4 (5HT4) (AID 2283294). In outline:
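Compounds first screened in duplicate at 25 uM, actives followed up in concentration series. Binding measured as displacement of specific radioligand from guinea pig striatal membranes, 1 h, filter-based scintillation read-out versus DMSO baseline.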

Assay [9] deals with human Thromboxane A2 Receptor (TXA2), TBXA2R (gene 6915) (UniProt P21731). The assay is described as follows: NVS_GPCR_hTXA2: NovaScreen (NVS) G Protein-Coupled Receptor Assay for human Thromboxane A2 Receptor (TXA2) (AID 2283282).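 Note: actives reduce bound radioligand signal relative to DMSO baseline.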 In outline: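 Cell-free radioligand binding with human platelet-derived receptor; 1 h after dosing, filter-based scintillation counting, loss of signal vs DMSO. Primary screen in duplicate at 25 uM.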

The target in assay [10] is rat Adrenergic Receptor, Beta (Adrb), Non-selective Binding, Adrb1 (gene 24925) (UniProt P18090). The assay is described as follows: NVS_GPCR_rAdrb_NonSelective: NovaScreen (NVS) G Protein-Coupled Receptor Assay for rat Adrenergic Receptor, Beta (Adrb), Non-selective Binding (AID 2283298). The method, boiled down:
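Rat cortical membranes incubated 1 h with beta-adrenergic radioligand and test chemical; bound ligand measured by filtration and scintillation counting. Screen at 25 uM duplicate, then concentration series with 50 uM maximum; loss of signal versus DMSO.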

For assay [11], the target named is mouse Cholecystokinin, CCK1 Receptor (CCKA), Cckar (gene 12425) (UniProt O08786). Nature of the assay: NVS_GPCR_mCCKAPeripheral: NovaScreen (NVS) G Protein-Coupled Receptor Assay for mouse Cholecystokinin, CCK1 Receptor (CCKA) (AID 2283285). In outline: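 Chemicals were first screened in duplicate at 25 uM, with those meeting threshold (e.g., 30% inhibition) retested in singleton concentration series to 50 uM maximum. Binding of radioligand to mouse pancreatic membranes was read after 2 h by filtration and scintillation counting.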

Assay [12] addresses rat Corticotropin Releasing Factor Receptor (CRF), Crhr1 (gene 58959) (UniProt P35353). The assay is described as follows: NVS_GPCR_rCRF: NovaScreen (NVS) G Protein-Coupled Receptor Assay for rat Corticotropin Releasing Factor Receptor (CRF) (AID 2283300). The method, boiled down: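 Single-concentration (25 uM, duplicate) radioligand binding on rat cortical membrane preparations, counted by scintillation after 2 h. Activity scored as signal loss relative to DMSO negative control.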

Each structure is given as a SMILES string. Where “and” joins values, the source holds several entries; their conditions need not be identical. Identical values can stand only once. Records with an inconclusive call do not appear. More than one record can exist for a structure, and the calls need not agree. Calls of active or inactive are those of the source. Rule for the calls: active = hit-call score of the fitted dose curve at least 0.9, where 1 is the maximum; inconclusive = response in the unintended direction; inactive = score below 0.9.

Usually AC50 stands for the midpoint of the concentration-response curve, whichever way the signal moves.

Sequence of human Opioid Receptor Mu (Opiate Mu), OPRM1 (gene 4988) (P35372 whole entry, looked up): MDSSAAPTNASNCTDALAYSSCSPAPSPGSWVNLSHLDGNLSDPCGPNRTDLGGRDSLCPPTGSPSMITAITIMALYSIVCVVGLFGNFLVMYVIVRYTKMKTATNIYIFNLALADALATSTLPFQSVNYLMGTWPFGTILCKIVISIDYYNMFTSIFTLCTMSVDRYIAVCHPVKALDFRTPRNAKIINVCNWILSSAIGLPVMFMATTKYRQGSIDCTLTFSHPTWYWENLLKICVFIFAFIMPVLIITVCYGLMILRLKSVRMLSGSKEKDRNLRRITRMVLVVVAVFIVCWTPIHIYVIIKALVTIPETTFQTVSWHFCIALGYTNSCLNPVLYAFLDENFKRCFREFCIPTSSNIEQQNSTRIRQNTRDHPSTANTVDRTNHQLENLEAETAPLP
Sequence of mouse Cholecystokinin, CCK1 Receptor (CCKA), Cckar (gene 12425) (O08786 whole entry, looked up): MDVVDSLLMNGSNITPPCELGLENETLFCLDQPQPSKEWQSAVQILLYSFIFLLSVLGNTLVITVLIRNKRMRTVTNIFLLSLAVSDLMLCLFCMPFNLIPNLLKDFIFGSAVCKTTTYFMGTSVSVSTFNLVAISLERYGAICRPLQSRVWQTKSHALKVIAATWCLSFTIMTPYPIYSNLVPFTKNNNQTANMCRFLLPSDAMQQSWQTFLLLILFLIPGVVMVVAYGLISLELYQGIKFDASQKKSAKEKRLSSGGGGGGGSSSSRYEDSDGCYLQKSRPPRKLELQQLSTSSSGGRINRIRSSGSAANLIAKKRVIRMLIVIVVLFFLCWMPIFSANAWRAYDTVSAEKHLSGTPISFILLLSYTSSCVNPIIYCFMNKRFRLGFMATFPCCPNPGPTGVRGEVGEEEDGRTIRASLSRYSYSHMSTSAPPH
Sequence of mouse Cholecystokinin, CCK2 Receptor (CCKB), Cckbr (gene 12426) (P56481 whole entry, looked up): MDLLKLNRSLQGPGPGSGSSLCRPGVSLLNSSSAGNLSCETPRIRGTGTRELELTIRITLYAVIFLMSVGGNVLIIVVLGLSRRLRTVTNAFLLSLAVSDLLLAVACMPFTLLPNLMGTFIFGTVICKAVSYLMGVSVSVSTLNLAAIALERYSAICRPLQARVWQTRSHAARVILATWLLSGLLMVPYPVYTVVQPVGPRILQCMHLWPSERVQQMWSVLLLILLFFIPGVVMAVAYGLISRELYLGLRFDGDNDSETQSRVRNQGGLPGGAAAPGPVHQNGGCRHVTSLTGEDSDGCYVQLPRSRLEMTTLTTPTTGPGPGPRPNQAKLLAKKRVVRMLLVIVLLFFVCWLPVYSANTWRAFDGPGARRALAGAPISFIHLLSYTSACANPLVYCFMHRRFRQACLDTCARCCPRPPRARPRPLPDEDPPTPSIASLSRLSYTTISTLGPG
Sequence of guinea pig Bradykinin Receptor B2 (BK2), BDKRB2 (gene 100135486) (O70526 whole entry, looked up): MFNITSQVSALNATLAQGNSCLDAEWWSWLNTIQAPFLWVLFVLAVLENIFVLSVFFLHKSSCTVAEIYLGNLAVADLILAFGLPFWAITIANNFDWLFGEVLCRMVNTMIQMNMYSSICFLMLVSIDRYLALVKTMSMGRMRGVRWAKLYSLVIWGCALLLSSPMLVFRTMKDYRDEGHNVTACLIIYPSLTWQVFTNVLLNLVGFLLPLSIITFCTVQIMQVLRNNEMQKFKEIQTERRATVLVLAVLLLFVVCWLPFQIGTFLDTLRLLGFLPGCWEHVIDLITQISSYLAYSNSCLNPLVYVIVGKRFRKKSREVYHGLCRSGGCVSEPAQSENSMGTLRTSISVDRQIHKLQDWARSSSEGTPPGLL
Sequence of human Thromboxane A2 Receptor (TXA2), TBXA2R (gene 6915) (P21731 whole entry, looked up): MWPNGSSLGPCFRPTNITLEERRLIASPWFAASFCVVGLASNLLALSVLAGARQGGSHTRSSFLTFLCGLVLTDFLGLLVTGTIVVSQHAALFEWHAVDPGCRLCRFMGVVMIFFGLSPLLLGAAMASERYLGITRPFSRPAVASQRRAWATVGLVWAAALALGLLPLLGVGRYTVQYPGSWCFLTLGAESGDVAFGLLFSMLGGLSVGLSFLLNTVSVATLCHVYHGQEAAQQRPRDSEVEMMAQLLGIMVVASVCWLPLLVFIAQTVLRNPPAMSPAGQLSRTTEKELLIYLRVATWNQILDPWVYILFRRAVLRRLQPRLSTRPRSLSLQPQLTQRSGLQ
Sequence of rat Adrenergic, Alpha 1, Non-selective Receptor (Adra1), Adra1a (gene 29412) (P43140 whole entry, looked up): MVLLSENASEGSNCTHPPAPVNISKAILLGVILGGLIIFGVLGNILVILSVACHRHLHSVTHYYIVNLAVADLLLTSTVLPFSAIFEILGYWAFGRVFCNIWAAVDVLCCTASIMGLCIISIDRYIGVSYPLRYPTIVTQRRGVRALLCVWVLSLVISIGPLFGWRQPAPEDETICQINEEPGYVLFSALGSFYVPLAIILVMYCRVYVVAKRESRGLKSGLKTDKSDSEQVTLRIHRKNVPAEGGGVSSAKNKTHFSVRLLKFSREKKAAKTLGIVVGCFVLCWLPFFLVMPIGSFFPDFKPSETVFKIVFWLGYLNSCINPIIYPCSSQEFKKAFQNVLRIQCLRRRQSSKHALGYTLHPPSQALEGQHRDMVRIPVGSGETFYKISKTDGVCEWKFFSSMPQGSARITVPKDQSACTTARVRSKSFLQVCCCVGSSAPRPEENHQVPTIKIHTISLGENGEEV
Sequence of guinea pig Serotonin, 5-Hydroxytryptamine Receptor 4 (5HT4), HTR4 (gene 100135548) (O70528 whole entry, looked up): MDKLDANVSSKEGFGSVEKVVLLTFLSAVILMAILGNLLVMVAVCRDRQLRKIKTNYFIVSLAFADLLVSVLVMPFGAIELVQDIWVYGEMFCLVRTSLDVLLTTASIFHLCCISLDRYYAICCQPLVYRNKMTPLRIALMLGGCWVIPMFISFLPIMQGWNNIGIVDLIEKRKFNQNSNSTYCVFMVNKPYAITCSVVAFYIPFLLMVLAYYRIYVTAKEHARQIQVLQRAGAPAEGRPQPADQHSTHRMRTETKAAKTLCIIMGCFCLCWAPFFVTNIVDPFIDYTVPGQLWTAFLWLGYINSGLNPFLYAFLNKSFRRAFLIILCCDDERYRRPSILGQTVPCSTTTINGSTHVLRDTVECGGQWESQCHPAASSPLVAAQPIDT
Sequence of rat Adrenergic Receptor, Beta (Adrb), Non-selective Binding, Adrb1 (gene 24925) (P18090 whole entry, looked up): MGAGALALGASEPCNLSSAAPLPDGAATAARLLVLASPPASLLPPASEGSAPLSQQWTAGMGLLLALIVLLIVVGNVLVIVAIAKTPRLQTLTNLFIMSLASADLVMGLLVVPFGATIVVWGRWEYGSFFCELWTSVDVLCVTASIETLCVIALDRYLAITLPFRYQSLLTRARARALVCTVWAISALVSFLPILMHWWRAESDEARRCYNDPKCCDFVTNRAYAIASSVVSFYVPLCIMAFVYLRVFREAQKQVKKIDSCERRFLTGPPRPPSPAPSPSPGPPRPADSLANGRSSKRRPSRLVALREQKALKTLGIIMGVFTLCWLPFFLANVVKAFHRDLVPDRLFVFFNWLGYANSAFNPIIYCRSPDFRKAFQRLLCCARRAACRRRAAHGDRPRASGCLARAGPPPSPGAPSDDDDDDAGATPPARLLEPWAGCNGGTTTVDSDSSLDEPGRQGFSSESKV
Sequence of rat Corticotropin Releasing Factor Receptor (CRF), Crhr1 (gene 58959) (P35353 whole entry, looked up): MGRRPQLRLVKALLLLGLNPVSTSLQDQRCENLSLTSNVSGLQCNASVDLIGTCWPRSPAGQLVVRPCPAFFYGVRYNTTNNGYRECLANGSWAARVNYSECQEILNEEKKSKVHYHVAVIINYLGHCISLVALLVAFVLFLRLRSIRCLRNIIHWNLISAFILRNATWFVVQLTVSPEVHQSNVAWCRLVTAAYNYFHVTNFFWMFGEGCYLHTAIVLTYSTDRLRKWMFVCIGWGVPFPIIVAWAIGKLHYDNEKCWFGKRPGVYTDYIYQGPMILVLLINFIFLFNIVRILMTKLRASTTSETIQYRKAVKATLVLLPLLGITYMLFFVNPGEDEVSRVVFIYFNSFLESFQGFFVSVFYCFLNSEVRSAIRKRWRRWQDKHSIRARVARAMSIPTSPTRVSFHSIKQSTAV
Sequence of rat Serotonin, 5-Hydroxytryptamine Receptor (5HT), Non-Selective Binding, Htr1a (gene 24473) (P19327 whole entry, looked up): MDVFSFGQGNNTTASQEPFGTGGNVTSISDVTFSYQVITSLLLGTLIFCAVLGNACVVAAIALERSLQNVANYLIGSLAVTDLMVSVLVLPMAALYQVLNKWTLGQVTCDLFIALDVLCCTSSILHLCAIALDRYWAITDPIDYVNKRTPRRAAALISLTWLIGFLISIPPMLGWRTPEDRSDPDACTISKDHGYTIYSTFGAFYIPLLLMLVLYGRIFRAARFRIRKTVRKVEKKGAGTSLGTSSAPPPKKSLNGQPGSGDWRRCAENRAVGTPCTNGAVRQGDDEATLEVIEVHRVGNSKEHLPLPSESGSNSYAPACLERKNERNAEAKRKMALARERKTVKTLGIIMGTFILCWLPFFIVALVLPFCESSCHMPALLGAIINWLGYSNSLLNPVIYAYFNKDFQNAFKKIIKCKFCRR

For `O=C1c2ccccc2C(=O)N1SC(Cl)(Cl)Cl`, the AC50 in assay [1] was 6.04 µM (active). In the case of `ClC1C(Cl)C(Cl)C(Cl)C(Cl)C1Cl` (stereo not drawn), the call in assay [2] was inactive. Turning to `CC(C)(C)C(O)C(Oc1ccc(Cl)cc1)n1cncn1` (stereo not drawn), the compound was called inactive in assay [3] and in assay [4].

With `CCOc1nc(NC)nc(NC(=O)NS(=O)(=O)c2ccccc2C(=O)OC)n1`, the result in assay [5] was inactive. Consider `CCC(C)(C)C(=O)OC1=C(c2ccc(Cl)cc2Cl)C(=O)OC12CCCCC2`, for which the result in assay [6] and in assay [3] was inactive.

As to `CC[C@H](C)[C@H]1O[C@]2(C=C[C@@H]1C)C[C@@H]1C[C@@H](C/C=C(\C)[C@@H](O[C@H]3C[C@H](OC)[C@@H](O[C@H]4C[C@H](OC)[C@@H](O)[C@H](C)O4)[C@H](C)O3)[C@@H](C)/C=C/C=C3\CO[C@@H]4[C@H](O)C(C)=C[C@@H](C(=O)O1)[C@]34O)O2` (tested in a mixture with another compound), the AC50 in assay [1] was 9.27 µM (active); in assay [3], 12.4 µM (active); in assay [7] it was 16.4 µM (active). Turning to `N#Cc1c(Cl)c(Cl)c(Cl)c(C#N)c1Cl`, in [8], the compound was classed as inactive. For the compound `CCc1ccc(C(=O)NN(C(=O)c2cc(C)cc(C)c2)C(C)(C)C)cc1`, in assay [3], the call was inactive. Consider `O=C(O)C(F)(F)C(F)(F)C(F)(F)C(F)(F)C(F)(F)C(F)(F)C(F)(F)F`, for which, in [9], the AC50 was 9.44 µM (active) and the outcome was inactive. As to `C#CCN1C(=O)COc2cc(F)c(N3C(=O)C4=C(CCCC4)C3=O)cc21`, the compound was called inactive in assay [6] and in assay [10]. For `COP(=O)(OC)OC=C(Cl)Cl`, in assay [5], the call was inactive.

As for `CCOCN(C(=O)CCl)c1c(C)cccc1CC`, the AC50 in assay [5] is 15.2 µM (active). For the compound `O=C(O)CCCOc1ccc(Cl)cc1Cl`, the AC50 in assay [5] is 15.8 µM (active). `Cc1cc(C)nc(NC(=O)NS(=O)(=O)c2ccccc2C(=O)OC2COC2)n1`: the compound was called inactive in assay [5]. As for `CC(C)(C)C(O)/C(=C\c1ccc(Cl)cc1Cl)n1cncn1` (stereo not drawn), in assay [1], the compound was classed as inactive. With `Oc1cc(Cl)ccc1Oc1ccc(Cl)cc1Cl`, in assay [11], the AC50 is 25.5 µM (active) and 38.4 µM (active); the compound was classed as inactive. In assay [1], the AC50 was 19.9 µM (active) and 7.86 µM (active) and 15.6 µM (active); the outcome was inactive. As for `CC(C)OC(=O)Nc1cccc(Cl)c1`, the AC50 in assay [11] was 15.7 µM (active). The result in [2] was inactive. In the case of `O=[N+]([O-])c1c(Cl)c(Cl)c(Cl)c(Cl)c1Cl`, in assay [12], the call was inactive.
